Assay outcomes from PubChem.
Hits are enriched below; roughly 4.8% of the tested compounds scored in any of these assays.
SUMO Mot1 rescue: blocks SUMOylation pathway, rescuing yeast Mot1-301 growth. S. cerevisiae Mot1-301 growth rescue, ATP luminescence, 38.5C; percent above DMSO median, 100 means doubled. growth rescue, % at 18.8 µM. 320,000 compounds, 1% hits. AID 2716;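 active = every valid replicate shows activation above 250% relative to neutral control wells; inactive = the rest, any valid replicate at or below 250%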;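 also: OY570 slx delta 5 strain wells were the positive control but not used for scaling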
ALR H2O2 inh: human ALR oxidase inhibition via reduced H2O2 | P55789 | purified ALR, DTT oxidation, H2O2 HRP-luminol luminescence | inhibition, % (concentration not given with the values) | 290,000 compounds, 3.8% hits;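 active = mean replicate inhibition above about 79%, with every replicate also reaching it, limit read from the data; inconclusive = only one of the two criteria met; inactive = mean below limit and not every replicate reaching it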
Target sequence (P55789 whole entry, looked up): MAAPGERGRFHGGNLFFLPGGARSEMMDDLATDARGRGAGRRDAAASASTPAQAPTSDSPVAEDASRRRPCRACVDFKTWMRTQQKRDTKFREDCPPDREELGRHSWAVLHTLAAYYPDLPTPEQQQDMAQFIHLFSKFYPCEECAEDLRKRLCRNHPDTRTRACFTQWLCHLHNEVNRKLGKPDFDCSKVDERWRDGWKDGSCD
AI-2 QS mod: Vibrio harveyi AI-2 quorum sensing modulation; Vibrio harveyi JMH597 AI-2 luminescence/OD600 ratio, 9 h; stronger effect = lower value; strain lacks LuxN and CqsS sensors; 0 = neutral-control median; activity change, % at 7.5 µM; 300,000 compounds, 0.4% hits; AID 2094; in the data active = activity change below about -75%, passing the limit was not always enough; inconclusive = no clear call, values can overlap the other calls;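 also: luminescence divided by OD600 gain over 9 h not by final OD600 alone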
HIF act: HIF pathway transcriptional activation; U2OS HRE-luciferase reporter, luminescence; normalized: DMSO 0%, desferrioxamine 100%; activation, % at 7.5 µM (by protocol); 300,000 compounds, 0.32% hits;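 active = mean activation of at least 10% of the iron chelator positive control signal, with at least half of replicates also reaching 10%; inconclusive = mean and replicate majority disagree about reaching 10%; inactive = mean and most replicates under 10%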
Active calls of the source: *; ? = inconclusive; / = not tested or not shown.

SMILES | SUMO Mot1 rescue | ALR H2O2 inh | AI-2 QS mod | HIF act
Cc1ccc(Cl)cc1N1CCN(C(=O)c2cn(C)c(=O)c3c2c2ccccc2n3C)CC1 | 27.1 | / | 21.2 | -0.3
N#Cc1c(-c2ccccc2)nc(SCC(=O)Nc2ccccc2F)[nH]c1=O | 8.0 | 98.8* | / | /
O=C1CCC/C(=N/NC(=O)c2cc(NS(=O)(=O)c3cccs3)cc(NS(=O)(=O)c3cccs3)c2)C1 | / | 44.0 | 0.5 | -4.4
Fc1cnc(N2CCN(c3ccccc3)CC2)nc1N1CCN(c2ccccc2)CC1 | 11.7 | 5.2 | -0.5 | 0.3
O=C(c1ccc(Cl)cc1)C(CN1CCCCC1)c1ccccc1 (stereo unspecified) | -5.6 | 96.8* | -6.0 | 5.3
CC(=O)Nc1ccc(SCC(=O)Nc2oc(C)c3c(C)n[nH]c(=O)c23)cc1 | -7.1 | 98.7* | 20.9 | -1.2
COc1cc(/C=N/NC(=O)CCN2CCN(c3ccccc3)CC2)cc(OC)c1OC | 1.1 | 92.7* | 21.4 | -0.4
COc1ccc(NC(=O)Nc2nnc(Cc3ccccc3)s2)cc1 | -2.2 | -16.1 | -15.8 | 1.1
COc1cc(C)c(NC(=S)Nc2cccc(Cl)c2C)cc1OC | 26.9 | 91.1* | 26.6 | 0.4
Cc1cc(/N=C/C=C2\N(C)c3ccccc3C2(C)C)n(CCC#N)n1 | 12.0 | 98.9* | 5.6 | -0.9
C=CCc1cc(/C=C2/NC(=O)NC2=O)cc(OCC)c1O | -10.3 | 9.0 | 6.6 | 0.5
N#Cc1ccccc1Cn1c(=O)n(Cc2ccc(C(=O)NCc3ccco3)cc2)c(=O)c2sccc21 | -0.5 | 94.1* | 40.5 | /
CN(C)c1ccc(C2OC(=O)C3(CCCC3)C(=O)C2(C)C)cc1 (stereo unspecified) | 35.9 | 93.8* | 27.1 | 0.1
COc1ccc2c(c1OC)C(=O)OC2CC(=O)c1ccc(O)c(O)c1 (stereo unspecified) | 23.5 | 99.1* | -5.7 | -0.4
Cc1cc(-c2csc3nc[nH]c(=S)c23)cc(C)c1C | 16.7 | 97.3* | 7.4 | -0.4
Cc1nc2ncnn2c(N2CCCC(C(=O)Nc3ccc4c(c3)CCC4)C2)c1C (stereo unspecified) | 0.9 | 91.6* | 13.2 | -0.6
Cc1ccc(NC(=O)C2=C(C(=O)O)CCCC2)cc1Br | 4.1 | 11.3 | -1.9 | 0.7
COc1ccccc1S(=O)(=O)N1CCNC(=O)C1 | -0.8 | -6.8 | / | /
O=C(CN(c1cccc([N+](=O)[O-])c1)S(=O)(=O)c1ccccc1)N1CCCCC1 | 340.6* | -4.3 | 10.8 | 0.4
CCN(CC(=O)NCc1ccc(Cl)cc1)C(=O)CCOc1ccc(C)cc1 | 0.3 | 0.7 | 9.8 | 0.0
Cc1ccccc1-c1nc(CN2CCCC(C(=O)NCCCN3CCOCC3)C2)c(C)o1 (stereo unspecified) | 128.2 | -14.2 | 1.3 | -0.6
COC(=O)c1ccc(Sc2ccc(C)cc2)c(N)c1 | 0.7 | -6.8 | -67.4 | 0.3
Cc1cc(C(=O)NNc2ccc(F)cc2)no1 | 240.4 | 98.8* | 0.6 | 0.1
CCC(=O)OCCNc1cc(Sc2nc3ccccc3s2)c2nonc2c1[N+](=O)[O-] | 143.2 | -21.6 | 5.4 | 0.5
COc1ccc(/C=C2\C(=N)N3N=C(CC(=O)N4CCOCC4)SC3=NC2=O)cc1 | -0.9 | -6.2 | 9.2 | -0.8
SMILES | SUMO Mot1 rescue | ALR H2O2 inh | AI-2 QS mod | HIF act
Cc1cc(NC(=O)CSc2nc(-c3ccccc3)c(C#N)c(=O)[nH]2)no1 | / | / | -4.1 | 0.3
Cc1ccc(Cl)cc1NC(=O)CSc1sc2c(O)cc(=O)[nH]c2c1C#N | 302.6 | 92.5* | 22.6 | 0.0
COC(=O)c1c(N)sc2c1CC(C)(C)OC2 | 1.9 | 98.1* | 43.1 | 0.2
CC1CCCC(C)N1/N=C/c1ccc(O)cc1 (stereo unspecified) | 32.3 | 94.3* | -3.6 | -1.1
COC(=O)/C=C/C(=O)N1CCN(c2ccccc2C)CC1 | 439.0* | 98.3* | 8.7 | 0.1
Cc1noc(C(=O)N2CCN(c3ccccc3)CC2)c1Cl | 2.1 | 96.4* | 19.0 | 0.4
CN(C(=O)c1ccccc1C(=O)OCC(=O)Nc1ccccc1)c1ccccc1 | 0.6 | -1.8 | / | /
COc1ccc(-n2cnnc2SCCC#N)cc1 | 4.6 | -2.0 | 21.0 | -0.8
COc1cc(C2C(C(=O)OC(C)C)=C(C)Nc3[nH]c(=O)[nH]c(=O)c32)ccc1O (stereo unspecified) | -3.2 | 79.0* | 15.9 | -0.3
S=c1[nH]c(-c2ccccc2)cn1/N=C/c1cccs1 | -6.6 | 17.1 | 8.5 | 1.7
COc1ccccc1N(CC(=O)N/N=C/c1c(O)ccc2ccccc12)S(C)(=O)=O | 19.5 | -3.4 | 19.3 | 11.1*
CC(C)N(C)Cc1nnnn1CC(=O)N(C)Cc1ccc(F)cc1 | -0.2 | -2.1 | 7.2 | 0.2
COCCn1ccc2c(OCC(=O)Nc3cccc(NC(C)=O)c3)cccc2c1=O | 84.0 | / | 13.3 | 0.1
CCOC(=O)CSc1ncc(OC)c(=O)[nH]1 | -11.4 | 2.4 | 7.2 | -0.4
CSc1nc2ccc(S(=O)(=O)Nc3c(C)n(C)n(-c4ccccc4)c3=O)cc2s1 | -9.7 | 98.8* | 2.8 | 0.0
CCCCCCSc1ccc([C@@H]2[C@@H]3C(=O)N(C)C(=O)[C@@H]3[C@]3(C(=O)OC)CCCCN23)cc1 | -4.9 | 8.1 | / | /
COc1ccccc1C(=O)Nc1nnc(S(=O)(=O)N2CCCCC2)s1 | -17.2 | -8.2 | 36.3 | -0.4
O=C(NCCc1ccc(Cl)cc1)c1cc(S(=O)(=O)N2CCCCC2)c[nH]1 | 213.7 | 2.2 | 5.8 | -0.1
Cn1c(CNc2ccc(Br)cc2)nc2ccccc21 | 8.2 | 96.4* | 10.4 | 5.0
Cc1noc(C(=O)N2CCN(c3ccc(F)cc3)CC2)c1Cl | -1.9 | 38.1 | 19.6 | -0.2
CC1(C)C(=O)C2(CCCCC2)C(=O)OC1c1cccc([N+](=O)[O-])c1 (stereo unspecified) | -21.3 | -2.9 | 26.7 | -0.4
c1ccc(CSc2ccc(-c3cccnc3)nn2)nc1 | -1.2 | -33.6 | 25.2 | 1.7
Nc1ncc(-c2ccc([N+](=O)[O-])cc2)cn1 | 0.0 | -10.0 | 13.2 | -0.2
O=C(NC1CCCCC1)C1CCN(S(=O)(=O)c2cccc3cccnc23)CC1 | 153.9 | -22.8 | 24.8 | /
CC1CN(C(=O)Nc2ccc3snnc3c2)c2ccccc21 (stereo unspecified) | -6.9 | 94.0* | 22.0 | /
SMILES | SUMO Mot1 rescue | ALR H2O2 inh | AI-2 QS mod | HIF act
CSc1ccccc1NC(=O)CSc1nnnn1-c1ccccc1SC | -10.1 | -0.1 | 28.5 | -1.1
CC1C(=O)N2CCCc3cc(NC(=O)C(=O)NCCc4ccc(F)cc4)cc1c32 (stereo unspecified) | 15.7 | 1.0 | 3.7 | -2.4
COCc1ccc(C(=O)N2CCCC(Nc3ccc(C(C)C)cc3)C2)o1 (stereo unspecified) | 6.3 | 93.3* | 28.6 | 0.2
N#Cc1ccsc1NC(=O)CN1CCN(c2ccc(O)cc2)CC1 | 231.3 | 99.4* | 24.8 | 0.1
S=C(Nc1ccccc1)Nc1ccc2cn[nH]c2c1 | -14.3 | 24.5 | 9.1 | 2.2
Cn1c(-c2sc3ccccc3c2Cl)n[nH]c1=S | 35.7 | 96.6* | 23.9 | -0.8
CNC(=O)COC(=O)c1ccc(NS(=O)(=O)c2ccc3c(c2)OCCO3)cc1 | 12.3 | -1.0 | -2.9 | 0.0
COc1cc(Sc2ccc(C)cc2)c(OC)cc1N | 182.1 | 98.4* | 32.8 | -0.2
CC(=O)SCC(=O)N=c1sc2cc(F)ccc2n1C | -18.8 | 99.0* | 22.4 | -0.3
Cc1cccc(NC(=O)c2cc(=O)[nH]c3ccccc23)c1 | -13.5 | -37.7 | 25.2 | 0.1
COc1cccc(C2C3=C(CCCC3=O)Nc3[nH]n(-c4ccccc4)c(=O)c32)c1 (stereo unspecified) | -6.1 | 78.4* | 13.8 | 0.0
